Measured values taken from PubChem BioAssay (Tox21).
Inconclusive results are not listed. The source made the active and inactive calls. Unless noted, calls follow the shape of the full dose curve.

How the values were obtained:
[1] = qHTS assay to identify small molecule agonists of the sonic hedgehog signaling (Shh) pathway (AID 1259368);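 also: NIH/3T3-derived 3T3Gli1-Luc cells carrying a stable Gli1-driven firefly luciferase reporter; series mostly up to about 92 µM; nearly all actives have a fitted effect of over 15% in size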
Summary of the method: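 3T3Gli1-Luc (NIH/3T3 clone, stable Gli1-Luc); 4 hr pre-incubation, then cpd in DMSO 24 hr, 37 C/5% CO2; luciferase reagent 30 min RT; luminescence.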

[2] = qHTS assay to identify small molecule antagonists of the sonic hedgehog signaling (Shh) pathway (AID 1259369); also: nearly all actives have a fitted effect of over 45% in size; also: potency is read from the fitted curve at half-maximal effect
Summary of the method: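 3T3Gli1-Luc, conditioned-medium-stimulated, 24hr cpd, 37C/5% CO2; Gli1-driven firefly Luc luminescence after 30min RT with luciferase reagent. Cells plated 4hr before cpd.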

[3] = target: Estrogen receptor beta (Homo sapiens) (UniProt Q92731); test: qHTS assay to identify small molecule agonists of the estrogen receptor beta (ER-beta) signaling pathway (AID 1259377; active = well fitted activation curve with a large enough effect in the signal ratio in the repeat runs, not every such curve was filed as active; the % refers to the signal ratio)
Chain of Estrogen receptor beta (Homo sapiens) (Q92731 whole entry, looked up): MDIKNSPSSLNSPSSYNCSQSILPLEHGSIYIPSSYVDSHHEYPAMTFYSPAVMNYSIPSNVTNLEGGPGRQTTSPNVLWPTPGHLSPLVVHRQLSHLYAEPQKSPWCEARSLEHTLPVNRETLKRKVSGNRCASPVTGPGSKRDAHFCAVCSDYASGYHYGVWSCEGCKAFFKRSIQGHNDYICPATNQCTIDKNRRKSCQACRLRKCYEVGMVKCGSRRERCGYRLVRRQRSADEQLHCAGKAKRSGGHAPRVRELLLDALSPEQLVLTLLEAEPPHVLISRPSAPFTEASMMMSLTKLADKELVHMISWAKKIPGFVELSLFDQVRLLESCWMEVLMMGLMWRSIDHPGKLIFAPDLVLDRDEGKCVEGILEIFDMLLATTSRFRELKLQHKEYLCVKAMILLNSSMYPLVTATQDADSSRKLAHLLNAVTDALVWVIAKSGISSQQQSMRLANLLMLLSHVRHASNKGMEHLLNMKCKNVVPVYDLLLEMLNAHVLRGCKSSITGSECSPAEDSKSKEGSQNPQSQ
Summary of the method: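 A UAS-controlled beta-lactamase reporter in ER-beta-UAS-bla HEK293T cells reports receptor activation. Compounds act for 16 hr at 37C in 2% charcoal-stripped serum, and a FRET substrate is read by fluorescence after 2 hours.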

[4] = target: Estrogen receptor beta (Homo sapiens) (UniProt Q92731); test: qHTS assay to identify small molecule antagonists of the estrogen receptor beta (ER-beta) signaling pathway (AID 1259378; active = well fitted inhibition curve with a large enough effect in the signal ratio in the repeat runs, not every such curve was filed as active; the % refers to the signal ratio)
Summary of the method: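 ER-beta-UAS-bla HEK293T (GripTite) cells in 2% charcoal-stripped FBS medium were preincubated 6 hr at 37C, dosed with compound, then stimulated with 1 nM E2 (final) for 16 hr; beta-lactamase reporter read by B/G FRET fluorescence after 2 hr substrate loading.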

[5] = qHTS assay to identify small molecule agonists of the androgen receptor (AR) signaling pathway in the presence of an antagonist - cell viability counter screen (AID 1259379; active = well fitted curve in the direction sought with a large enough effect in the repeat runs; an effect the other way counts as inactive or inconclusive;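 also: MDA-kb2 human breast cancer cells carrying an MMTV luciferase reporter; series mostly up to about 92 µM; nearly all actives have a fitted effect of over 25% in size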)
Summary of the method: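 Cells: MDA-kb2 (MMTV-luc, AR and GR elements), 3,000/well, 5 hr settle. Added: nilutamide 3.0uM final, then compounds (15 conc.). Incubation: 16 hr, 37C, no CO2. Read-out: CellTiter-Fluor, 1 hr, fluorescence.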

[6] = qHTS assay to identify small molecule agonists of the estrogen receptor beta (ER-beta) signaling pathway - cell viability counter screen (AID 1259380; active = well fitted curve in the direction sought with a large enough effect in the repeat runs; an effect the other way counts as inactive or inconclusive; also: nearly all actives have a fitted effect of over 30% in size)
Summary of the method: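 HEK293T ER-beta-UAS-bla; 2% CS-FBS; 6 hr pre-plate, 16 hr cpd at 37C/5% CO2; LiveBLAzer read first, then CellTiter-Glo 30 min RT, luminescence.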

[7] = qHTS assay to identify small molecule antagonists of the estrogen receptor beta (ER-beta) signaling pathway - cell viability counter screen (AID 1259382; active = well fitted curve in the direction sought with a large enough effect in the repeat runs; an effect the other way counts as inactive or inconclusive; also: series mostly up to about 92 µM; nearly all actives have a fitted effect of over 55% in size)
Summary of the method: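 Cells: ER-beta-UAS-bla HEK293T, 2,000/well, 2% CS-FBS, 6 hr settle. Cpd + E2 (1nM final), 16 hr, 37C/5% CO2. Bla FRET substrate 2 hr RT, then CellTiter-Glo 30 min RT, luminescence.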

[8] = target: Estrogen receptor (Homo sapiens) (UniProt P03372); test: qHTS assay to identify small molecule agonists of the estrogen receptor alpha (ER-alpha) signaling pathway in the presence of an antagonist (AID 1259383); also: top concentration of the series differs between compounds; nearly all actives have a fitted effect of over 15% in size
Chain of Estrogen receptor (Homo sapiens) (P03372 whole entry, looked up): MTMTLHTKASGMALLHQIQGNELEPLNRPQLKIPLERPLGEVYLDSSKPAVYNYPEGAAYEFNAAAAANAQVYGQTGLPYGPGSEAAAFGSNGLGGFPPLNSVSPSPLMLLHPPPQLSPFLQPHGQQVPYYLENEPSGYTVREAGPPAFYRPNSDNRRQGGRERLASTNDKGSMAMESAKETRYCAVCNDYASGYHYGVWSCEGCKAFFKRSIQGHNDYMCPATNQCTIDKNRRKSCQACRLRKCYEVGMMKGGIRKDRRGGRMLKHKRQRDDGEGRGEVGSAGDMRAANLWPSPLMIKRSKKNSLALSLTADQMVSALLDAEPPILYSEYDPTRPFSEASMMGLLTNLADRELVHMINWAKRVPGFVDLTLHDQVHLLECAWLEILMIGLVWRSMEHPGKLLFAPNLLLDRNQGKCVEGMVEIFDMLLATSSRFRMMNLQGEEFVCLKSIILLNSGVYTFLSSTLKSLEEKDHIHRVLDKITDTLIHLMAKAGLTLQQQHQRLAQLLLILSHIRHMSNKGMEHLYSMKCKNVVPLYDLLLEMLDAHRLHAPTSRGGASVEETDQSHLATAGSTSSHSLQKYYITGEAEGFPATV
Summary of the method: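 VM7Luc4E2, endog. ER-alpha + 4×ERE-luc; charcoal-stripped FBS, phenol red-free, 5 d; 24hr plating; +10.0nM ICI-182,780 (final); cpds 15 conc, 22hr, 37C/5% CO2; ONE-Glo luminescence.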

[9] = qHTS assay to identify small molecule agonists or antagonists of the thyroid stimulating hormone receptor (TSHR) signaling pathway - wild type cell line counter screen (AID 1259384)
Summary of the method: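 Wild-type HEK293 cells were plated 18 h at 37 C/5% CO2, pin-dosed with compound plus Ro20-1724 medium, held 30 min at room temperature, then given cAMP-d2 and anti-cAMP-cryptate; fluorescence was read after 1 h. Fifteen concentrations, triplicate.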

[10] = target: Thyrotropin receptor (Homo sapiens) (UniProt P16473); test: qHTS assay to identify small molecule antagonists of the thyroid stimulating hormone receptor (TSHR) signaling pathway (AID 1259385); also: nearly all actives have a fitted effect of over 20% in size
Chain of Thyrotropin receptor (Homo sapiens) (P16473 whole entry, looked up): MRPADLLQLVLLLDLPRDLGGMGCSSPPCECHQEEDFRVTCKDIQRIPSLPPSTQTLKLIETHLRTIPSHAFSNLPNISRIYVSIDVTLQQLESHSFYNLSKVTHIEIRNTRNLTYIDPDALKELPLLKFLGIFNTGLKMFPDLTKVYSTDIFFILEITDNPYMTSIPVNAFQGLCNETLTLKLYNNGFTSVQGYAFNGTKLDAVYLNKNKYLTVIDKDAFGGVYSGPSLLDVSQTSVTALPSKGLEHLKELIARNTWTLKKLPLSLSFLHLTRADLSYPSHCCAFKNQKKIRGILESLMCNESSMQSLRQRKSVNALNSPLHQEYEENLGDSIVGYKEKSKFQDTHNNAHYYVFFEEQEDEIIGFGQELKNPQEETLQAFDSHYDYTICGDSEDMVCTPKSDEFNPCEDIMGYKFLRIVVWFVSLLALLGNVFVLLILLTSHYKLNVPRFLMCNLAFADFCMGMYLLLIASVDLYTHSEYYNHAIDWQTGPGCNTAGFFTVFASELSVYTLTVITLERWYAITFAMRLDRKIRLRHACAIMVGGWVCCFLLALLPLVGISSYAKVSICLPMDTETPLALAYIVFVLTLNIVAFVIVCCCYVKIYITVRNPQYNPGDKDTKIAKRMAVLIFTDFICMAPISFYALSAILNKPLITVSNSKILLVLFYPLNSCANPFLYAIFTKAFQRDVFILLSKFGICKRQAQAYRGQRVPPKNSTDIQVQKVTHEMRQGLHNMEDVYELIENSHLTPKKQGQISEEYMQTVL
Summary of the method: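 TSHR-HEK293 cells were plated and held 18 h at 37C/5% CO2, then given compound plus Ro20-1724 and stimulated with TSH at 1.5 ng/mL final. After 30 min at room temperature, cAMP was detected with cAMP-d2/anti-cAMP-cryptate (1 h) by fluorescence.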

[11] = qHTS assay to identify small molecule agonists of the estrogen receptor alpha (ER-alpha) signaling pathway in the presence of an antagonist - cell viability counter screen (AID 1259386; active = well fitted curve in the direction sought with a large enough effect in the repeat runs; an effect the other way counts as inactive or inconclusive;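 also: series mostly up to about 92 µM; cells exposed to compounds for 22 h at 37 °C before the viability read; nearly all actives have a fitted effect of over 30% in size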)
Summary of the method: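 VM7Luc4E2, stripped-serum pre-culture 5 d; 24hr plating; +ICI-182,780 10.0nM final; cpds 15 conc, 22hr, 37C/5% CO2; CellTiter-Fluor added at 21hr, fluorescence 1hr later.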

[12] = target: Progesterone receptor (Homo sapiens) (UniProt P06401); test: qHTS assay to identify small molecule agonists of the progesterone receptor (PR) signaling pathway (AID 1346784); also: nearly all actives have a fitted effect of over 30% in size; also: potency is read from the fitted curve at half-maximal effect
Chain of Progesterone receptor (Homo sapiens) (P06401 whole entry, looked up): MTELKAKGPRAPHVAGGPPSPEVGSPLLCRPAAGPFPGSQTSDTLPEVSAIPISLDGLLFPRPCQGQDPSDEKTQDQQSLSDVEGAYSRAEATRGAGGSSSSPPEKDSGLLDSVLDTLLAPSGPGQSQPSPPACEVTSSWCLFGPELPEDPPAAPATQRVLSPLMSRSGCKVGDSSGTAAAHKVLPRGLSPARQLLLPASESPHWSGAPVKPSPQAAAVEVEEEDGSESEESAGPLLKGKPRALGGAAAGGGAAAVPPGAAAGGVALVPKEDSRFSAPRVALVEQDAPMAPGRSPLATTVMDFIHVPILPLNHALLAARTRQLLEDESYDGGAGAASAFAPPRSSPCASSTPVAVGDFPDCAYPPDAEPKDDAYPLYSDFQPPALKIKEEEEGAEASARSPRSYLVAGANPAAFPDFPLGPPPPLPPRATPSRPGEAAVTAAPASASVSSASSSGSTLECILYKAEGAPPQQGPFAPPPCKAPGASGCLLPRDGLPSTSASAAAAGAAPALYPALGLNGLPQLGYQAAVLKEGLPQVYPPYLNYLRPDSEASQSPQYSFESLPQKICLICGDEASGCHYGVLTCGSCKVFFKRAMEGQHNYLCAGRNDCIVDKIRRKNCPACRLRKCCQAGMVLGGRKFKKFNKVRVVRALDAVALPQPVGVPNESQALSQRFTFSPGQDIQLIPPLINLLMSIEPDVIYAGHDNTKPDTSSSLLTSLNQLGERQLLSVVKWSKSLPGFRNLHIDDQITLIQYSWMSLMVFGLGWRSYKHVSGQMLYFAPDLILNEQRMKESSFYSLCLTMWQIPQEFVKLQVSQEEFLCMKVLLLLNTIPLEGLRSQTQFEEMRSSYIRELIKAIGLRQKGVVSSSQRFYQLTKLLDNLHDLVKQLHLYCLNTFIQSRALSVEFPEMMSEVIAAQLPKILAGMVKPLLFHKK
Summary of the method: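 Agonist mode, quantitative HTS format in a HEK 293T line expressing a UAS-controlled beta-lactamase reporter; 16 hr compound exposure at 37C in 2% charcoal-stripped FBS, then LiveBLAzer B/G FRET fluorescence.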

[13] = target: Progesterone receptor (Homo sapiens) (UniProt P06401); test: qHTS assay to identify small molecule antagonists of the progesterone receptor (PR) signaling pathway (AID 1346795; active = well fitted inhibition curve with a large enough effect in the signal ratio in the repeat runs, not every such curve was filed as active; the % refers to the signal ratio)
Summary of the method: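 HEK293T PR-UAS-bla reporter cells in charcoal-stripped serum (2%) received compound after a 6 hr settling period, followed by R5020 agonist at 1 nM final; 16 hr incubation preceded the FRET substrate step and fluorescence measurement.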

[14] = qHTS assay to identify small molecule antagonists of the progesterone receptor (PR) signaling pathway - cell viability counter screen (AID 1346798; active = well fitted curve in the direction sought with a large enough effect in the repeat runs; an effect the other way counts as inactive or inconclusive; also: series mostly up to about 92 µM; nearly all actives have a fitted effect of over 50% in size)
Summary of the method: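 Same-well multiplex: after 16 hr at 37C with compound and R5020 stimulation, HEK293T cells carrying a UAS-bla reporter received LiveBLAzer substrate (2 hr RT), then CellTiter-Glo (30 min RT) for luminescent viability.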

[15] = qHTS assay to identify small molecule agonists of the progesterone receptor (PR) signaling pathway - cell viability counter screen (AID 1346799); also: nearly all actives have a fitted effect of over 45% in size
Summary of the method: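 Counter screen for cytotoxicity: compound-treated PR-UAS-bla HEK293T cells (16 hr, 37C, 5% CO2) were assayed with CellTiter-Glo, luminescence measured after 30 min at room temperature.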

[16] = qHTS assay to identify small molecule antagonists of the TGF-beta/Smad signaling pathway - cell viability counter screen (AID 1346824; active = well fitted curve in the direction sought with a large enough effect in the repeat runs; an effect the other way counts as inactive or inconclusive; also: nearly all actives have a fitted effect of over 50% in size)
Summary of the method: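 SBE-bla HEK 293T cells were plated overnight at 37 C, then given compounds in DMSO plus TGF-beta1 (added as 0.25 ng/mL solution) for 5 hr. After the bla read, CellTiter-Glo was added to the same wells and luminescence read after 30 min at room temperature.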

[17] = qHTS assay to identify small molecule agonists of the TGF-beta/Smad signaling pathway - cell viability counter screen (AID 1346829; active = well fitted curve in the direction sought with a large enough effect in the repeat runs; an effect the other way counts as inactive or inconclusive; also: top concentration of the series differs between compounds; nearly all actives have a fitted effect of over 45% in size)
Summary of the method: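 Luminescence from CellTiter-Glo, read after a 30 min room-temperature incubation, gives cell viability of SBE-bla HEK 293T cells treated 5 hr with compounds at 37 C.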

[18] = qHTS assay to identify small molecule agonists of the TGF-beta/Smad signaling pathway (AID 1346859; active = well fitted activation curve with a large enough effect in the signal ratio in the repeat runs, not every such curve was filed as active; the % refers to the signal ratio; also: series mostly up to about 77 µM)
Summary of the method: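 Smad-responsive beta-lactamase reporter cells (HEK 293T) received compounds from DMSO stocks after overnight attachment, were incubated 5 hr, then treated 2 hr with FRET substrate before dual-emission fluorescence measurement (405 nm excitation).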

[19] = target: Thyrotropin-releasing hormone receptor (Homo sapiens) (UniProt P34981); test: qHTS assay to identify small molecule antagonists of the thyrotropin-releasing hormone receptor (TRHR) signaling pathway (AID 1346877; active = well fitted inhibition curve with a large enough effect in the repeat runs, not every such curve was filed as active; also: series mostly up to about 51 µM)
Chain of Thyrotropin-releasing hormone receptor (Homo sapiens) (P34981 whole entry, looked up): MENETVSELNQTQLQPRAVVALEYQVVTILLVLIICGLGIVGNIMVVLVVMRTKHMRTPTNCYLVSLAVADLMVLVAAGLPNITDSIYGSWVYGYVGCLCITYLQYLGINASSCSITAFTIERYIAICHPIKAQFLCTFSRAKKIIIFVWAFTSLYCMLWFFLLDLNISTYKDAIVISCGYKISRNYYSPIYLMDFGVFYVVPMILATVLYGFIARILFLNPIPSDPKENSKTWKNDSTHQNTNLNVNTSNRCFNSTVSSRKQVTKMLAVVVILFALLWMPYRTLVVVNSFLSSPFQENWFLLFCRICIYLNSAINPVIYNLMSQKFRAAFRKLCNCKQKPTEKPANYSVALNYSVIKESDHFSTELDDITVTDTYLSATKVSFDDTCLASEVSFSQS
Summary of the method: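 Intracellular calcium fluorescence, read kinetically every second over 3 min, reports TRH-evoked signalling in HEK293 cells carrying TRHR. Test compounds were added 5 min ahead of a 1 nM TRH challenge.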

[20] = target: Androgen receptor (Homo sapiens) (UniProt P10275); test: qHTS assay to identify small molecule agonists of the androgen receptor (AR) signaling pathway in the presence of an antagonist (AID 1259381); also: nearly all actives have a fitted effect of over 15% in size
Chain of Androgen receptor (Homo sapiens) (P10275 whole entry, looked up): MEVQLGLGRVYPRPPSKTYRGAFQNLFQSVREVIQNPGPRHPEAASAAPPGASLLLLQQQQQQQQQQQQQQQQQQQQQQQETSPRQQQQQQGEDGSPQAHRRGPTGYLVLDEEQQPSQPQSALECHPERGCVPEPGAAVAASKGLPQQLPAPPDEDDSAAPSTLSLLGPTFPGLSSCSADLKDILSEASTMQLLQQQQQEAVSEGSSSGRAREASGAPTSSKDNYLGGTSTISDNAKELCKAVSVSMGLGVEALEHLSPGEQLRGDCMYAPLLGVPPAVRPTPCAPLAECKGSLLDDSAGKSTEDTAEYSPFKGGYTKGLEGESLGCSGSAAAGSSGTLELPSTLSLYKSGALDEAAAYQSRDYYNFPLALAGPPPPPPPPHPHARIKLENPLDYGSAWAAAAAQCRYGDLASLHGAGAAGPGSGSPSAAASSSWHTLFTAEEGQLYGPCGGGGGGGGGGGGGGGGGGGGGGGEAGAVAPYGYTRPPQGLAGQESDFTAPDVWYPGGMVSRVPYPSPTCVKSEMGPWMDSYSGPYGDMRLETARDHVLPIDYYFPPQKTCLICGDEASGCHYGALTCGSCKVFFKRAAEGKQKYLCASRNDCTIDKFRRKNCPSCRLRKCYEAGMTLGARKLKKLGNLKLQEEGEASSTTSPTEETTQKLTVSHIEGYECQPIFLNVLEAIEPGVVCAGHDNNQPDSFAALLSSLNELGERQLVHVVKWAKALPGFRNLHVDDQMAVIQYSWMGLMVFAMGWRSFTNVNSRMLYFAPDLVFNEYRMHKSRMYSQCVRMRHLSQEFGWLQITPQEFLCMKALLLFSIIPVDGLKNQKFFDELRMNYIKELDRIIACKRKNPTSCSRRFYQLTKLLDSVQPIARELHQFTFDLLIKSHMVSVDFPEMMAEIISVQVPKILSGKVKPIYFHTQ
Summary of the method: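 MDA-kb2 cells, 3,000/well, rested 5hr at 37C/0% CO2 → nilutamide 3.0uM final or buffer → compounds, 15 conc. → 16hr at 37C → ONE-Glo, 30min RT → luminescence.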

Measured: Potency

CC1=C(C=O)C(C)(C)CCC1
inactive: [1] | [2] | [3] | [4] | [5] | [6] | [7] | [8] | [9] | [10] | [11] | [12] | [13] | [14] | [15] | [16] | [17] | [18] | [19]

CC(=O)OCC(=O)[C@@]12OC(C)(C)O[C@@H]1C[C@H]1[C@@H]3C[C@H](F)C4=CC(=O)C=C[C@]4(C)[C@@]3(F)[C@@H](O)C[C@@]12C
inactive: [1] | [2] | [3] | [4] | [5] | [6] | [7] | [8] | [9] | [11] | [13] | [14] | [16] | [17] | [18]
active: [12] 0.0033 µM

O=Cc1c(Cl)cccc1Cl
inactive: [1] | [2] | [3] | [4] | [5] | [6] | [7] | [8] | [9] | [10] | [11] | [12] | [13] | [14] | [15] | [16] | [17] | [18] | [19]

c1cnc2c(n1)CCCC2
inactive: [1] | [2] | [3] | [4] | [5] | [6] | [20] | [7] | [9] | [10] | [11] | [12] | [13] | [14] | [15] | [16] | [18] | [19]

Cc1ccnc2ccccc12
active: [2] 48.4 µM
inactive: [1] | [3] | [4] | [5] | [6] | [7] | [8] | [9] | [10] | [11] | [12] | [13] | [15] | [16] | [17] | [18] | [19]

O=C(O)c1cccc(O)c1
inactive: [1] | [2] | [3] | [4] | [5] | [6] | [7] | [8] | [9] | [10] | [11] | [12] | [13] | [14] | [15] | [16] | [17] | [18] | [19]

CC(CCO)CCc1ccccc1 (stereo unspecified)
inactive: [1] | [2] | [3] | [4] | [5] | [6] | [7] | [8] | [9] | [10] | [11] | [13] | [14] | [15] | [16] | [17] | [18]

O=C(/C=C/c1ccccc1)OCCCc1ccccc1
inactive: [1] | [2] | [3] | [4] | [5] | [6] | [7] | [8] | [9] | [10] | [11] | [12] | [13] | [15] | [16] | [17] | [18]

CC(CCc1ccc2c(c1)OCO2)NN (stereo unspecified)
inactive: [1] | [2] | [3] | [4] | [5] | [6] | [7] | [8] | [9] | [12] | [13] | [14] | [15] | [16] | [18] | [19]

CC(=O)N(c1onc(C)c1C)S(=O)(=O)c1ccc(N)cc1
inactive: [1] | [2] | [3] | [4] | [5] | [6] | [7] | [8] | [9] | [10] | [11] | [12] | [13] | [14] | [15] | [16] | [17] | [18]

Cc1nc2ccccc2s1
inactive: [1] | [2] | [3] | [4] | [5] | [6] | [8] | [9] | [10] | [11] | [13] | [14] | [15] | [16] | [17] | [18]

CC#N
inactive: [1] | [2] | [3] | [4] | [5] | [6] | [7] | [8] | [10] | [12] | [13] | [14] | [15] | [16] | [18] | [19]

CC1CC(O)CC(C)(C)C1 (stereo unspecified)
inactive: [1] | [2] | [3] | [4] | [5] | [6] | [7] | [9] | [12] | [13] | [16] | [17] | [18] | [19]

O=C(O)C(Cc1cc(I)c(O)c(I)c1)c1ccccc1 (stereo unspecified)
inactive: [1] | [2] | [3] | [4] | [5] | [6] | [8] | [9] | [11] | [12] | [15] | [16] | [17] | [18]

CC(=N\O)/C(C)=N/O
inactive: [1] | [2] | [3] | [4] | [5] | [6] | [7] | [10] | [11] | [12] | [16] | [17] | [18] | [19]
